Compound activity deposited in PubChem by National Center for Advancing Translational Sciences (NCATS).
TSHR antagonist: antagonists of human thyroid stimulating hormone receptor. P16473. TSHR-expressing cells, TSH-stimulated cAMP HTRF, 2 h; hits give low values. activity change, negative = inhibition, % at 11.5 µM. 0.2% of 330,000 active. AID 504810;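 active = activity change below a set negative limit, meaning inhibition stronger than a set level, cut at about -70% in these data; inconclusive = activity change between two set negative limits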
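Antagonism was scored as loss of TSH-driven cAMP in TSHR cells, stimulated with 4nM TSH (EC80) for 2 hours at 37 deg C and detected by homogeneous HTRF competition immunoassay.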
Gal4-VP16 FLuc: counter-screen for ROR gamma inhibitors: Gal4-VP16 reporter | AID 2546 | 3.5% of 310,000 active | Drosophila S2 Gal4-VP16 UAS-luciferase, luminescence, 20 h | Potency, µM (top dose mostly 53.6 µM), for inactives: at the top dose activity, negative = inhibition, actives largely listed as inhibitors;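 note: Gal4-VP16 expression switched on by copper sulfate through the metallothionein promoter; potency is the fitted concentration of half-maximal effect; nearly all actives have a fitted effect of over 50% in size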
ELG1 repair inh: blocks ELG1-dependent DNA repair in HEK293T cells | Potency, µM (top dose mostly 46.1 µM), inactives show at the highest dose activity change, negative = inhibition, most hits filed as inhibitors | 2.3% of 330,000 active | AID 504467 | HEK293T ELG1-luciferase reporter, luminescence, 16 h; DNA damage induced by 5-fluorouridine; note: potency is the fitted concentration of half-maximal effect; nearly all actives have a fitted effect of over 55% in size
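Step one: seed 2,000 cells per well. Step two: pin-transfer compound or DMSO alongside 5-fluorouridine. Step three: incubate 16 hr, 37 °C, 5% CO2. Step four: add ONE-Glo, wait 30 min, read luminescence.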
RORgamma inh: ROR gamma (mouse) transcription inhibition. P51450. 5.4% of 310,000 active. Drosophila S2 Gal4-RORgamma UAS-luciferase reporter, 20 h. Potency, µM (titrated, usually from 53.6 µM), for inactives: top-dose activity change, negative = inhibition, most hits filed as inhibitors; note: potency is the fitted concentration of half-maximal effect; nearly all actives have a fitted effect of over 60% in size
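A Gal4/UAS one-hybrid system in insect cells: metallothionein-promoter Gal4–ROR gamma fusion plus Photinus luciferase reporter. Copper sulfate 700 uM final, 20 hr ambient incubation, luminescent detection after 10 min with reagent.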
B2AR arrestin: agonists driving beta-arrestin recruitment to human beta2-adrenergic receptor | beta-arrestin recruitment to beta2AR, cell-based reporter | Potency, µM (series often up to 46.1 µM), inactives show top-dose activation, usual class: activators | AID 492947 | 0.02% of 330,000 active;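 note: potency is the fitted concentration of half-maximal effect; 0% = DMSO controls and full agonism = EC100 isoproterenol or metaproterenol; nearly all actives have a fitted effect of over 65% in size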
Target sequence (P07550 whole entry, looked up): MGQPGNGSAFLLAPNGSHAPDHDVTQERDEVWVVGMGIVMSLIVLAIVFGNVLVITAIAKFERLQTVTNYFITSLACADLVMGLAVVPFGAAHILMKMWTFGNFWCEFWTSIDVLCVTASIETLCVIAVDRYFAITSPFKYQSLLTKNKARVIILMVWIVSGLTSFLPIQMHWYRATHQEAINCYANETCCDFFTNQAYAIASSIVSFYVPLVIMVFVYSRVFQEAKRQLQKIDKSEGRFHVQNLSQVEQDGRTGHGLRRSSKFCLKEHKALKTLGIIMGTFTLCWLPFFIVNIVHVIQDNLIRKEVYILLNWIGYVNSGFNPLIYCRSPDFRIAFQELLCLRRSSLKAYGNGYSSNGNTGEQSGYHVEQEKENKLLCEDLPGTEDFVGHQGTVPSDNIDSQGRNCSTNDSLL
Numbers without * were called inactive; ? = inconclusive; · = not tested or not shown. An excerpt weighted towards active compounds, which were near 7.5% of everything screened. Unless noted, calls come from the whole dose curve; as a rule, active = well fitted curve in the direction sought with a large enough effect; inconclusive = small, poorly fitted or top-dose-only effect, or another doubt; inactive = no such curve, though single readings can be large; an effect the other way counts as inactive or inconclusive. Unless noted, % is set by controls: 0 for no effect and ±100 for the full control effect.

SMILES	TSHR antagonist	Gal4-VP16 FLuc	ELG1 repair inh	RORgamma inh	B2AR arrestin
CC(C)OCCCNC(=O)c1c(N)n(CC2CCCO2)c2nc3ccccc3nc12 (configuration not stated)	-10	-8%	9.2µM*	13%	0%
CC/C(=N\NC(=O)c1ccccc1Cl)c1c(O)n(C2CCCCC2)c(=O)[nH]c1=O	3	13µM*	6%	7.9µM*	0%
CCOc1cc(OP(=S)(OC)OC)nc(CC)n1	·	-6%	·	18%	·
CCOP(=S)(OCC)Oc1cc(C)oc(=O)c1Cl	12	0%	-8%	11%	0%
CC(Cc1ccc(C(C)(C)C)cc1)CN1CC(C)OC(C)C1 (configuration not stated)	·	-17%	·	-7%	·
Cc1ccc(-n2c(O)c(/C=C/C=Nc3ccccc3)c(=O)[nH]c2=O)cc1	2	-5%	1%	12%	0%
C=C[C@H](Cc1ccccc1)N(Cc1ccccc1)S(=O)(=O)N(Cc1ccccc1)[C@H](C=C)Cc1ccccc1	9	·	?	·	0%
CCc1nn(CC(=O)N2CCN(Cc3ccc4c(c3)OCO4)CC2)c(=O)c2cc3occc3n12	-7	-4%	21µM*	-18%	0%
Brc1cccc(-c2ccccc2)c1	·	1%	·	1%	·
O=P(Nc1cccc(F)c1)(Oc1ccccc1F)Oc1ccccc1F	0	-6%	?	28%	0%
OC[C@@H]1CCCN2CCCC[C@@H]12	·	-3%	·	-15%	·
C[C@@H]1O[C@@H](O[C@H]2CC[C@@H](O[C@H]3[C@H](O)C[C@H](c4ccc5c(c4O)C(=O)C4=C(C5=O)[C@@]5(O)C(=O)C[C@](C)(O[C@H]6CC[C@H](O[C@H]7C=CC(=O)[C@H](C)O7)[C@H](C)O6)C[C@@]5(O)C=C4)O[C@@H]3C)O[C@H]2C)C=CC1=O	·	-10%	·	0.5µM*	·
C[C@@H]1CO1	·	-14%	·	2%	·
COc1cc(/C=C(/C)[N+](=O)[O-])ccc1OCc1ccccc1Cl	-19	?	?	4µM*	-1%
CCOP(=S)(OCC)Oc1cc(C)oc(=O)c1	-70*	3%	?	-9%	-1%
Cc1ccc(C(=O)Nc2nc3ccccc3[nH]2)cc1	-6	3.5µM*	?	2.5µM*	0%
O=C1CCCC2C3CC(CN12)C1CCCCN1C3 (configuration not stated)	·	3%	·	-9%	·
Cc1cc(OCC(=O)N[C@@H](Cc2ccccc2)C(=O)O)c2c3c(c(=O)oc2c1)CCCC3	7	-1%	-17%	-4%	-1%
Oc1ccc(Cl)cc1Cl	·	2%	·	-13%	·
COc1cc(CN=C(C)c2c(O)n(C3CCCCC3)c(=O)[nH]c2=O)cc(OC)c1	-7	-7%	?	16%	0%
O=C(Nc1cccc(OC(=O)N2CCOCC2)c1)N1CCOCC1	11	7%	-11%	33%	0%
CSc1cccc(CNC(=O)C2CCC(=O)N(Cc3cccc(C(F)(F)F)c3)C2)c1 (configuration not stated)	3	?	?	10%	1%
CC(=O)OC(C)(C)/C=C/C(=O)[C@](C)(O)[C@H]1[C@H](O)C[C@@]2(C)[C@@H]3CC=C4[C@H](C[C@H](O)C(=O)C4(C)C)[C@]3(C)C(=O)C[C@]12C	-7	?	5.2µM*	?	0%
O=C(N/N=C/c1c(O)n(Cc2ccccc2)c(=O)[nH]c1=O)c1ccccc1O	27	?	11%	11µM*	0%
O=C(CCn1c(=O)oc2ccccc21)N1CCN(C(c2ccccc2)c2ccccc2)CC1	10	-4%	13µM*	32%	0%
O=C1NC(=O)N(Cc2ccccc2)C(=O)/C1=C/C=C/c1ccco1	-5	13µM*	?	?	?
O=C(O)Cc1cccnc1C(=O)O	·	-7%	·	-7%	·
CCC(C)C1N=C(c2ccccc2)c2cc(Cl)ccc2N(CC(=O)NCc2ccco2)C1=O (configuration not stated)	9	-22%	-5%	13%	0%
